# An excerpt weighted towards active compounds, which were near 8.9% of everything screened.
# ALDH1A1 inh: inhibitors of human aldehyde dehydrogenase 1A1. P00352. Purified ALDH1A1, NADH fluorescence, propionaldehyde substrate. Potency, µM (titrated, usually from 75.3 µM), for inactives: top-dose activity, negative = inhibition, most hits filed as inhibitors. 7.3% of 220,000 active; active = well fitted inhibition curve with a large enough effect, not every such curve was filed as active; inconclusive = small, poorly fitted or top-dose-only effect, or another doubt; inactive = no such curve, though single readings can be large or run the other way;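 note: potency is the fitted concentration of half-maximal effect; plate controls were no enzyme wells and a reference inhibitor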
# 12-hLO inh: inhibitors of human 12-lipoxygenase (ALOX12); P18054; purified 12-hLO, xylenol orange hydroperoxide absorbance; Potency, µM (doses to about 57.1 µM), for the others: at the top dose activity change, negative = inhibition, usual class: inhibitors; 0.12% of 150,000 active; note: potency is the fitted concentration of half-maximal effect; nearly all actives have a fitted effect of over 55% in size
#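 150 nM 12hLO, 25 mM Hepes pH 7.0 + 0.01% Triton X-100; cpd preinc 15 min RT; 40 uM arachidonic acid, 30 min RT; Fe-XO 30 min; A573/A405 ratio as read-out.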
# NPSR antagonist: neuropeptide S receptor (human) antagonism, cAMP | Q6W5P4 | CHO-NPSR cells, cAMP TR-FRET, antagonist mode | Potency, µM (series often up to 38.3 µM), for inactives: at the highest dose activity change, negative = inhibition, most hits filed as inhibitors | 1% of 220,000 active | AID 1461; note: potency is the fitted concentration of half-maximal effect; nearly all actives have a fitted effect of over 50% in size
# HPGD block: blocks human HPGD enzyme activity; 4.3% of 150,000 active; purified HPGD, NADH fluorescence kinetic, PGE2 substrate; P15428; Potency, µM, without a hit: top-dose activity change, negative = inhibition, actives largely listed as inhibitors; active = well fitted inhibition curve with a large enough effect, not every such curve was filed as active; inconclusive = small, poorly fitted or top-dose-only effect, or another doubt; inactive = no such curve, though single readings can be large or run the other way; note: potency is the fitted concentration of half-maximal effect
# Target sequence (P15428 whole entry, looked up): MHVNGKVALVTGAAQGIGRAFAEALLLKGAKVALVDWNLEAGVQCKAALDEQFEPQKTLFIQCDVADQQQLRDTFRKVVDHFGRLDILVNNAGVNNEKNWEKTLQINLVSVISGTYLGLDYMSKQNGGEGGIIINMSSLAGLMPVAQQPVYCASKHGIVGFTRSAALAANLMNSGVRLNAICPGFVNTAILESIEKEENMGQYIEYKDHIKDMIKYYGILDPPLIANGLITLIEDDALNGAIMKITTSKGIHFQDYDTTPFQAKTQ
#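 NADH formation kinetics: reaction with 30 uM PGE2 and 1 mM NAD+ (final), 20 nM enzyme, Tris-HCl pH 8 with Tween 20, after 15 min compound preincubation at room temperature. Fluorescence change, last versus first of five reads.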
# IMPase Li inh: IMPase inhibition in cells with lithium potentiation. Potency, µM (highest dose often 59.4 µM), inactives show top-dose activity, negative = IMPase inhibition, hits mostly inhibitors. AID 1457. CHO-M1 cells, IP1 TR-FRET (IP-One), carbachol + lithium. 0.35% of 210,000 active;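 note: IP1 builds up when IMPase is blocked and the TR-FRET signal falls; potency is the fitted concentration of half-maximal effect; plate controls were basal vehicle for no effect and high inhibitor control for full effect; nearly all actives have a fitted effect of over 50% in size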
#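 Concentration–response in CHO-M1 cells, lithium-potentiated; 30 min at 37C. IP1 detected by competitive TR-FRET after 10 min lysis at RT. Hill-fitted AC50.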
# IMPase inh: IMPase inhibition in cells; CHO-M1 cells, IP1 accumulation, HTRF TR-FRET ratio; 120,000 tested, under 10 active; inhibition (IP1 accumulation), % at 46.1 µM; AID 901; P97697; active = well fitted curve in the direction sought with a large enough effect in the signal ratio, not every such curve was filed as active; inconclusive = small, poorly fitted or top-dose-only effect, or a change in a side signal; inactive = no such curve, though single readings can be large or run the other way; the % refers to the signal ratio;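 note: cells stimulated with carbachol in lithium chloride buffer; plate controls were DMSO basal wells for no effect and reference inhibitor wells for full effect; higher means more IMPase inhibition seen as more IP1 and lower FRET ratio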
# Target sequence (P97697 whole entry, looked up): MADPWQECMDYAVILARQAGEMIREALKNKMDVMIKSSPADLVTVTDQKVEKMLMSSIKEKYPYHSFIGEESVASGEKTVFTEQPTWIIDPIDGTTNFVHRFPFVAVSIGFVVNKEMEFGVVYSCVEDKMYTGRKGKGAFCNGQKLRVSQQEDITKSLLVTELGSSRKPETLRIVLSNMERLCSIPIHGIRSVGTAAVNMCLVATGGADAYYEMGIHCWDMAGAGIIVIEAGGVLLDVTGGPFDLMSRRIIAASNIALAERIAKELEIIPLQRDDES
#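 Measured: the HTRF emission ratio (665/620 nm) plus the 620 nm donor channel, each fitted to the Hill equation to give AC50. Cells were CHO-M1 given compounds up to 46 uM and a 30 min carbachol stimulation at 37C.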
# Active calls of the source: *; ? = inconclusive; . = no result shown; [ ] = another dose, or the depositor's remark. Unless noted, calls come from the whole dose curve; as a rule, active = well fitted curve in the direction sought with a large enough effect; inconclusive = small, poorly fitted or top-dose-only effect, or another doubt; inactive = no such curve, though single readings can be large; an effect the other way counts as inactive or inconclusive. Unless noted, % is set by controls: 0 for no effect and ±100 for the full control effect.
SMILES,ALDH1A1 inh,12-hLO inh,NPSR antagonist,HPGD block,IMPase Li inh,IMPase inh
S=c1[nH]nc(-c2ccco2)n1/N=C/C=C/c1ccccc1,?,-6%,-20%[46.1 µM],14µM*,10%[38.3 µM],3
O=S(=O)(Nc1ccc2c(c1)OCCO2)c1cccs1,-4%,1%,20%[46.1 µM],14µM*,18%[38.3 µM],4
COc1ccc(NC(c2nnc(-c3ccccc3)o2)c2ccccc2F)cc1Cl (stereo unspecified),.,.,.,.,.,20
O=C(C1CCCN1S(=O)(=O)c1cccc2cccnc12)N1CCc2ccccc2C1 (stereo unspecified),-3%,-6%,-10%[46.1 µM],-14%,1%[38.3 µM],8
CCOC1=NC(C(=O)O)c2ccccc2/C(=C(/C)Cl)N1 (stereo unspecified),4µM*,0%,-8%[46.1 µM],-2%,-25%[38.3 µM],-13
O=C1c2ccc3c4c(ccc(c24)C(=O)N1c1cccc(O)c1)CC3,-5%,.,6%,.,-3%,.
COc1ccc(C)cc1Nc1nc(-c2c[nH]c3ccccc23)cs1,?,-6%,-3%,-7%,-1%,.
COc1ccc(NC(=O)CCSc2ccc(C)cc2)cc1S(=O)(=O)Nc1ccccc1Cl,4%,-4%,-12%[46.1 µM],.,.,-1
Cc1cc(C(=O)CSc2nnnn2-c2ccc(O)cc2)c(C)n1Cc1ccc2c(c1)OCO2,-4%,-1%,?,-4%,37%[38.3 µM],13
Cn1nc(SCC(=O)O)sc1=S,3%,-4%,3%[46.1 µM],14µM*,-5%[38.3 µM],-2
COc1ccc(CNC(=O)C/C(C)=N/NC(=O)C23CC4CC(CC(C4)C2)C3)cc1,14µM*,.,-6%,.,12%,.
COC(=O)c1ccc(C2c3c(oc4ccccc4c3=O)C(=O)N2CCCN2CCOCC2)cc1 (stereo unspecified),?,0%,-3%[46.1 µM],-12%,-2%[38.3 µM],7
Cc1ccccc1OCCN1CCC(Cc2ccccc2)CC1,-20%,.,?,.,17%,.
CC(C)NC(=O)CSc1nc(-c2cccs2)cc(-c2ccccc2)c1C#N,?,0%,10µM*,?,?,?
COc1ccccc1NC(=S)NNC(=S)Nc1ccc(OC(F)F)cc1,7.1µM*,-7%,-10%,-19%,15%,5
CC[C@@H](C)CN1C(=O)N[C@@H](c2ccccc2)C(C(=O)OC)=C1C,11%[13.5 µM],0%[11.4 µM],.,-1%,-3%,.
COc1ccc(Oc2ncc3ncc(=O)n(Cc4cccc(OC)c4)c3n2)cc1,-5%,-10%,.,18µM*,-4%,.
CCN(CC)c1ccc(/C=C(/C#N)C(=O)NC(C)C)o1,10µM*,.,-22%,.,51%,.
COc1ccccc1NC(=S)Nc1cccc2cnccc12,25µM*,0%,23%,-17%,2%,0
COc1ccccc1NC(=O)CCC(=O)Nc1ccccc1OC,-7%,0%,-2%[46.1 µM],-5%,20%[38.3 µM],-6
COc1cc(OC)c(NS(=O)(=O)c2cc(C(=O)OCC(=O)NCC3CCCO3)ccc2OC)cc1Cl (stereo unspecified),?,.,-13%,.,2%,.
Cc1ccc(/C=N/NC(=O)CSc2nnc(-c3ccc(Cl)cc3)n2-c2ccccc2)o1,10µM*,0%,-11%,?,15%,.
Cc1ccc(-n2[nH]c(C)c(C=Nc3ccc(S(=O)(=O)Nc4nccs4)cc3)c2=O)cc1,-16%,-1%,-17%,?,8%,.
S=C(Nc1ccccc1)N1CCCCC1,3%,-3%,-8%[46.1 µM],-5%,-26%[38.3 µM],0
[O-]/[N+](=C\c1ccccc1)[C@@H]1CCCC[C@@H]1/[N+]([O-])=C/c1ccccc1,1%,5%,6%[46.1 µM],.,.,15
O=C(O)c1ccc(Cl)cc1Cl,-9%,2%,.,-11%,9%,.

# Compound activity from PubChem.
